Here are results for ten compounds from ChEMBL document CHEMBL3988442, “University of Dundee, Small-Polar-MMV Screening Library” (2021).

Common to all, as to design: scale not given: direction of the effect not stated beside the values
Assay [1] deals with Protein translocase subunit SecA (Escherichia coli (strain K12)) (UniProt P10408). Nature of the assay: Assay to Identify E. coli SecA ATPase Inhibitors. It is filed as functional. Conditions: 30 µM.
The target in assay [2] is T1, Ubiquitin-activating enzyme e1, putative (Leishmania donovani (strain BPK282A1)) (UniProt E9BSI1).
T1 sequence (whole entry): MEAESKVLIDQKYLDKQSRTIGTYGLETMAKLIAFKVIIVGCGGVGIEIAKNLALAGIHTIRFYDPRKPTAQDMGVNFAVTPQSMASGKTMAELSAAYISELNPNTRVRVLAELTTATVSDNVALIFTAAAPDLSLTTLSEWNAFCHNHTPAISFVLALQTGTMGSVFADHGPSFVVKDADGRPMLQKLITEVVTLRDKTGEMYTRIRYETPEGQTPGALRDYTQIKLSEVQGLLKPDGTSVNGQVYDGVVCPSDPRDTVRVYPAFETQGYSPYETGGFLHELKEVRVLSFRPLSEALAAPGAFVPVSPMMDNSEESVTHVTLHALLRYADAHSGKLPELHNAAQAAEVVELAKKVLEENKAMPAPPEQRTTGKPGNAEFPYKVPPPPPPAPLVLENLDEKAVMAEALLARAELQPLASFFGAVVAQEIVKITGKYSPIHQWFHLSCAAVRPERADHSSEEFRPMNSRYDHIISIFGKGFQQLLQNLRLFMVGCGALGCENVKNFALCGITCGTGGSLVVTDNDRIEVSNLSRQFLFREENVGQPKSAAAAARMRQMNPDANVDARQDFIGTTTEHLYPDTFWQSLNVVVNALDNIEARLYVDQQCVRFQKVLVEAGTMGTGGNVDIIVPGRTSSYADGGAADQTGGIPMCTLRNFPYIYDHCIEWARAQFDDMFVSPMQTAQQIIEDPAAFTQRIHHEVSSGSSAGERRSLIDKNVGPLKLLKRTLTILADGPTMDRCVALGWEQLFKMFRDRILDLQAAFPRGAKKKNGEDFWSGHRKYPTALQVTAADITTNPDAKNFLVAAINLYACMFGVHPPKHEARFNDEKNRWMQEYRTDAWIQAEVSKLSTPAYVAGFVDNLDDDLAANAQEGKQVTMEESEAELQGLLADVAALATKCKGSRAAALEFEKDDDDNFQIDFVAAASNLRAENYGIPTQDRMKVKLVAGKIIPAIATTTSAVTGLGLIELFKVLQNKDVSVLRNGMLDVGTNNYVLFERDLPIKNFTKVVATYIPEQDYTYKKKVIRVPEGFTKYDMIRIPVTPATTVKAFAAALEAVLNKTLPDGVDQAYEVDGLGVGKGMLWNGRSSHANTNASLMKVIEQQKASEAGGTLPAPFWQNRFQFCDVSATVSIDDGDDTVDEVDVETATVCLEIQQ
Put plainly: Leishmania donovani Ubiquitin Activating Enzyme (LdE1). It is filed as functional. Conditions: 30 µM.

The target in assay [3] is AMP-activated protein kinase, AMPK (Homo sapiens) (UniProt P54646+O43741+P54619+Q9UGJ0+Q9Y478+Q13131+Q9UGI9). Nature of the assay: AMP-dependent Kinase enzyme assay. An in vitro enzyme assay that detects ADP turnover that is directly proportional to AMPK activity. This uses naive AMPK that is activated during the assay with MK-8722. It is filed as functional. The settings on record: 30 µM.

For assay [4], the target named is Sialic acid-binding Ig-like lectin 9 (Homo sapiens) (UniProt Q9Y336). Nature of the assay: Hs-Siglec9 ALPHAscreen SOP 20170721. The settings on record: 10 µM. For orientation: Alpha assays give light when donor and acceptor beads are brought close together.
A further assay deals with Trypanosoma cruzi. Nature of the assay: Trypanosoma cruzi phosphomannomutase and mannose-1-phosphate guanylyltransferase assay. The format is functional. Conditions: 10 µM.
The target of assay [5] is T2, Arginase-2, mitochondrial (Homo sapiens) (UniProt P78540).
T2 sequence (whole entry): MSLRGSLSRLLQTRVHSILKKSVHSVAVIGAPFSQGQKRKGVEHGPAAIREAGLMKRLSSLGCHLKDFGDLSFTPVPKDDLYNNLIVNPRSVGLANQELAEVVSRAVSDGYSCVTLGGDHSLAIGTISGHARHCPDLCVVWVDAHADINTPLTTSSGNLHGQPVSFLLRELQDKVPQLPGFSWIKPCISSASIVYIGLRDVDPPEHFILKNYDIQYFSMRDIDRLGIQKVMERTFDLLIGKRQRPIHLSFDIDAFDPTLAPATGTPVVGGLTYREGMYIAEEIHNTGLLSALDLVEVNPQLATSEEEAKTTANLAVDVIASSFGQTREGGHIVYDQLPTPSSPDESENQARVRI
Nature of the assay: in vitro enzyme assay to detect the production of urea directly proportional to the activity of Arginase II. Further: in the data most compounds retested in dose-response had high values. It is filed as functional. Conditions: 33.3 µM.

Assay [6] addresses T3, Proteasome subunit beta (Trypanosoma cruzi) (UniProt O96673).
T3 sequence (whole entry): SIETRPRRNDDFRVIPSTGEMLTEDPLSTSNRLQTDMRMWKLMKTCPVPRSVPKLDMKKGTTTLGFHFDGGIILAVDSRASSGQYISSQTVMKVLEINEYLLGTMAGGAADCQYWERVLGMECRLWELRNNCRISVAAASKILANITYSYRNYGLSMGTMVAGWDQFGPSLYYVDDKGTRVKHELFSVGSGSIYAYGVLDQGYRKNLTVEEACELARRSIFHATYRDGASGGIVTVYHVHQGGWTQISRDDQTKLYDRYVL
Put plainly: Trypanosoma cruzi proteasome chymotrypsin-like activity (TcProtChymo) assay. Further: in the data most compounds retested in dose-response had high values. Conditions: 9.37 µM. The format is functional.

Another assay is filed under the species Homo sapiens. Put plainly: To identify inhibition of the IFN signalling (Jak-Stat) pathway via expression of an eGFP reporter gene under the control of an IFN-stimulated response element (ISRE) containing MxA promoter. It is filed as functional. Conditions: 30 µM.
Assay [7] addresses T4, Tyrosyl-tRNA synthetase, putative (Trypanosoma cruzi (strain CL Brener)) (UniProt Q4DSP6).
T4 sequence (whole entry): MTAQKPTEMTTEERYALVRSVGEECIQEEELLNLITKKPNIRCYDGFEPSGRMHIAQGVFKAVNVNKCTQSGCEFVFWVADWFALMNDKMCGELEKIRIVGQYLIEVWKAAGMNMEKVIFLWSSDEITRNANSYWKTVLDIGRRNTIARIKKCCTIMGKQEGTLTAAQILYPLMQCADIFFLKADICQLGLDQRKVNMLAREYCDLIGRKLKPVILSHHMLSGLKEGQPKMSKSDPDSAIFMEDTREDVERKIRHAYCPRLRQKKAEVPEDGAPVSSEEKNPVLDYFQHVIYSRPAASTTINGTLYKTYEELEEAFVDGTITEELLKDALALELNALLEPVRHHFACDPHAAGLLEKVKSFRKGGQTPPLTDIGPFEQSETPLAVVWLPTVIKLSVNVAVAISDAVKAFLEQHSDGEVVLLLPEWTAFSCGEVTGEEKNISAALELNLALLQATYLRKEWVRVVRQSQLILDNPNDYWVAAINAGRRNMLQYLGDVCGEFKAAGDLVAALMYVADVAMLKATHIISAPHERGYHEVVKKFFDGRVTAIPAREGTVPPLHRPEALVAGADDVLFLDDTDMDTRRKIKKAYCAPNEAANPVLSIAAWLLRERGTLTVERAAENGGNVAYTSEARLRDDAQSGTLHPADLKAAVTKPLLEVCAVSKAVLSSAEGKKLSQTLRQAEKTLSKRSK
Nature of the assay: Trypanosoma cruzi tyrosyl tRNA synthetase (TcYRS) _High Tyrosine SOP. Further: in the data most compounds retested in dose-response had high values. It is filed as functional. The settings on record: 30 µM.

In assay [8] the target is T4, Tyrosyl-tRNA synthetase, putative (Trypanosoma cruzi (strain CL Brener)). Put plainly: Trypanosoma cruzi tyrosyl tRNA synthetase (TcYRS) SOP. It is filed as functional. The settings on record: 30 µM.
In assay [9] the target is Chromo domain-containing protein 1 (Saccharomyces cerevisiae (strain ATCC 204508 / S288c) (Baker's yeast)) (UniProt P32657). Put plainly: ScCHD-1 Enzyme Inhibition Assay. Further: in the data most compounds retested in dose-response had high values. The settings on record: 30 µM. It is filed as functional.

SMILES strings stand for the structures. For some assays here: Measured potencies and affinities stand elsewhere.

Chain of Protein translocase subunit SecA (Escherichia coli (strain K12)) (P10408 whole entry): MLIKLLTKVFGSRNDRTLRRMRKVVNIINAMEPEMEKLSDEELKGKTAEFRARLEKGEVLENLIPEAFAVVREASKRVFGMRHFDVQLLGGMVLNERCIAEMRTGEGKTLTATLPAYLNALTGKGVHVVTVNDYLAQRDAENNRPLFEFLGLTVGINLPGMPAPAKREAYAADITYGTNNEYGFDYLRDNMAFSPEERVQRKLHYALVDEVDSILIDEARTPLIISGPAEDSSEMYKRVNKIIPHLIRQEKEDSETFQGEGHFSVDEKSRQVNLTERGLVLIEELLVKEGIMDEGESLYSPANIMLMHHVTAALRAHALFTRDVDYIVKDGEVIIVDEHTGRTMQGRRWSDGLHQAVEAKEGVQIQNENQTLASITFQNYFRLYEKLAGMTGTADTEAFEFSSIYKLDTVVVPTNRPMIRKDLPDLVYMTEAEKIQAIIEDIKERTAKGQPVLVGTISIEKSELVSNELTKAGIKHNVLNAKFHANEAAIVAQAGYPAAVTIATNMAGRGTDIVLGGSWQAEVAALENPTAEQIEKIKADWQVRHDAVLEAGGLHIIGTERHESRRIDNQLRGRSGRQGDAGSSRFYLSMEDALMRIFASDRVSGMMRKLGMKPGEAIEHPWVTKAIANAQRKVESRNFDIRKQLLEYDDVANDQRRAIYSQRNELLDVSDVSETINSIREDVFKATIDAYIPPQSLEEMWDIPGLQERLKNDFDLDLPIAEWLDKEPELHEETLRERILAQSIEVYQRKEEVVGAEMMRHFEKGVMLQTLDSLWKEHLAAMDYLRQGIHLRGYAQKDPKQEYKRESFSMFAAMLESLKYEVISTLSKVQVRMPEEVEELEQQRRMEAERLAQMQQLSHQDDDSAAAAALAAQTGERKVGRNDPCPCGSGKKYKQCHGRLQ
Chain of Chromo domain-containing protein 1 (Saccharomyces cerevisiae (strain ATCC 204508 / S288c) (Baker's yeast)) (P32657 whole entry, the tested form may be a part): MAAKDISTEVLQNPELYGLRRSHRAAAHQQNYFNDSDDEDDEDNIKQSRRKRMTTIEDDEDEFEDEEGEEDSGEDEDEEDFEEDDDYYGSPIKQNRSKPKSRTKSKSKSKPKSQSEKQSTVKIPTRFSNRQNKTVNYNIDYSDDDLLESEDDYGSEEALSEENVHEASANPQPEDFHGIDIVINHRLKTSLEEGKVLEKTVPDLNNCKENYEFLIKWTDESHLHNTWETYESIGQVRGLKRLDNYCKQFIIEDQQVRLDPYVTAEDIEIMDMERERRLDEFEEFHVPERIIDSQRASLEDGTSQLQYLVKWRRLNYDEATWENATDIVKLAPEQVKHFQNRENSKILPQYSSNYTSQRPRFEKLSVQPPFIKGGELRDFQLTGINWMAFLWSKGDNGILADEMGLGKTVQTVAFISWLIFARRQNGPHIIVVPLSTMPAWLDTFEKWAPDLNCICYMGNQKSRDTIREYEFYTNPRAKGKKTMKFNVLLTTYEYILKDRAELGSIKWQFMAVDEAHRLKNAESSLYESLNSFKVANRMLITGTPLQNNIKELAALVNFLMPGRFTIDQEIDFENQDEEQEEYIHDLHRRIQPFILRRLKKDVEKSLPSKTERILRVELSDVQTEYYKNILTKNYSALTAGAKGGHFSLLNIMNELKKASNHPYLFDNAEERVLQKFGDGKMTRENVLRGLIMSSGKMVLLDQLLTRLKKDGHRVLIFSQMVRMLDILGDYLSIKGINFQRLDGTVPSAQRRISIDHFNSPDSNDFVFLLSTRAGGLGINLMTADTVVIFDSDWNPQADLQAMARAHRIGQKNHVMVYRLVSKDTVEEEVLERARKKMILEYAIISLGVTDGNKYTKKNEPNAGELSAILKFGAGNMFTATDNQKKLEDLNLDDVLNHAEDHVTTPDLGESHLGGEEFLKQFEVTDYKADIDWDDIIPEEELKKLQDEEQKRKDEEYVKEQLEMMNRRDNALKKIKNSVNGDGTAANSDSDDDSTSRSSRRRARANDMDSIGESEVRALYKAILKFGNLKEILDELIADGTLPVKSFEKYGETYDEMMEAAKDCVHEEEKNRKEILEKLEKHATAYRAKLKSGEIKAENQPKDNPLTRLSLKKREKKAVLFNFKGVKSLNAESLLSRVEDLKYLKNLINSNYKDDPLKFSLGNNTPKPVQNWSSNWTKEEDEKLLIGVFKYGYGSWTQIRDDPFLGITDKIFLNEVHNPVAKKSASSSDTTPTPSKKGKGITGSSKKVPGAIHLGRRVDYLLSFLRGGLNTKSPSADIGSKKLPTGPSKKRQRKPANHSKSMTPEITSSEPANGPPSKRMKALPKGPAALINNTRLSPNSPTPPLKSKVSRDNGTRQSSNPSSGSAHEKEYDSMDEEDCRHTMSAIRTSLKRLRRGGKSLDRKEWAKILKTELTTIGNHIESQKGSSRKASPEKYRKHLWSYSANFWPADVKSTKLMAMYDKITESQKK
Chain of Sialic acid-binding Ig-like lectin 9 (Homo sapiens) (Q9Y336 whole entry): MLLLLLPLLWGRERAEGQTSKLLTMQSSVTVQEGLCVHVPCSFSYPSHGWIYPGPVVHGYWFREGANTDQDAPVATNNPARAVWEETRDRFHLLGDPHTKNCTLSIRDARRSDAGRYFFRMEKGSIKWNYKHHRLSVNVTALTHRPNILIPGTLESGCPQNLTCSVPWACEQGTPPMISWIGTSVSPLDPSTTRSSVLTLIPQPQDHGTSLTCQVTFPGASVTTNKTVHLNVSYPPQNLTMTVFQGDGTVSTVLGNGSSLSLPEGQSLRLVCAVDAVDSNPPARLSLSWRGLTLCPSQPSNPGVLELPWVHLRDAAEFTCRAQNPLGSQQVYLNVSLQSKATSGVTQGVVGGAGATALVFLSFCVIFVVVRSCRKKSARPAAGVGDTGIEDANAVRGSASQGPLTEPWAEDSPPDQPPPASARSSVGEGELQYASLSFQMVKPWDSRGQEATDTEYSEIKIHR

In the case of `Cc1nc(C2CCCN(C(=O)CCCn3ccnc3C)C2)no1` (stereo not given), the Percent Effect in assay [1] was -3.92%; in [2] it was -5.2%; in [3], -5.99%; in assay [4], -4.13%; in the assay on Trypanosoma cruzi, -3.37%; in assay [5] it was 3.56%. Moreover, the Percent Effect in assay [6] was -3.21%; in the assay filed under Homo sapiens, 22.2%; in assay [7], -0.971%; in [8], -2.44%; in assay [9], 5.19%.
Regarding `Cc1cnn(CCC(=O)N2CCN(c3nc(C)cs3)CC2)c1`, the Percent Effect is -5.41% in [1]; 17.7% in assay [2]; -10.1% in assay [3]; 9.63% in assay [4]; 5.76% in the assay on Trypanosoma cruzi; -2.66% in assay [5]. Also, the Percent Effect in assay [6] was 11.6%; in the assay listed under Homo sapiens it was 1.73%; in assay [7] it was 4.43%; in assay [8], 24.1%; in [9], -8.6%.
Take `COc1ccc(CN2C[C@H](OCC3CCOCC3)[C@H]3COC[C@H]32)cc1`: the Percent Effect in [1] was -0.325%; in [2], 0%; in assay [3], -1.04%; in assay [4], 9.22%; in the assay with Trypanosoma cruzi, -0.992%; in [5], -3.99%. In addition, the Percent Effect in [6] is 15.3%; in the assay filed under Homo sapiens it was 3.85%; in assay [7], 11.5%; in assay [8], 11.1%; in [9], -1.49%.
On to `Cn1cc(CN2CC[C@@H]3[C@@H](CCC(=O)N3CCC3=CCCCC3)C2)cn1`, for which the Percent Effect was -5.13% in assay [1]; 8.22% in assay [2]; 4.85% in assay [3]; 0.26% in assay [4]; 0.992% in the assay on Trypanosoma cruzi; -2.79% in assay [5]. The Percent Effect in assay [6] was 10.7%; in the assay filed under Homo sapiens, -22.4%; in [7] it was 0%; in [8], 1.24%; in assay [9], 1.06%.
Consider `Cc1nc(N(C)C)nc2c1COCC21CCN(C(=O)NC(C)C)C1` (stereo not given), for which the Percent Effect in [1] was -5.29%; in assay [2], 0%; in assay [3] it was -0.0672%; in assay [4], 2.32%; with Trypanosoma cruzi it was 2.15%; in [5], -2.08%. Also, the Percent Effect is 4.82% in [6]; -1.11% in the assay filed under Homo sapiens; 0.99% in [7]; 18.3% in assay [8]; -4.61% in [9].
As for `O=C1CCC2(CCCN(c3ncc(F)cn3)CC2)N1CC1CC1` (stereo not given), the Percent Effect in [1] was -4%; in assay [2] it was 7.79%; in [3], 3.94%; in assay [4], 5.12%; with Trypanosoma cruzi, 1.08%; in assay [5] it was 5.81%. The Percent Effect in assay [6] is 12.7%; in the assay filed under Homo sapiens, 14.5%; in assay [7], 6.35%; in assay [8], 16.7%; in assay [9] it was -4.57%.
Take `Cc1n[nH]c(C(=O)NCc2ccnc(OCC(F)(F)F)c2)c1Br`: the Percent Effect in assay [1] was -4.7%; in assay [2], 23.7%; in assay [3], -2.47%; in assay [4], 1.14%; in the assay on Trypanosoma cruzi, 8.08%; in [5] it was -0.383%. In addition, the Percent Effect is 18.4% in assay [6]; 5.22% in the assay filed under Homo sapiens; 6.37% in assay [7]; 24.4% in [8]; -11.1% in assay [9].
Regarding `O=C(CS(=O)(=O)c1ccccc1Cl)NC1CCCCNC1=O` (stereo not given), the Percent Effect in [1] was -6.72%; in [2], 13%; in assay [3] it was -4.35%; in [4], 4.43%; in the assay on Trypanosoma cruzi, 2.43%; in [5] it was -1.78%. For the same compound, the Percent Effect is 6.93% in [6]; -3.42% in the assay filed under Homo sapiens; 2.91% in [7]; 14.6% in assay [8]; -2.31% in assay [9].
Take `Cn1cnc2c1C(COCC1CC1)CN(Cc1ccsc1)C2` (stereo not given): the Percent Effect in assay [1] was -1.29%; in assay [2] it was 13%; in [3], 3.5%; in assay [4] it was -4.76%; in the assay on Trypanosoma cruzi, -1.68%; in assay [5], 7.1%. Also, the Percent Effect in [6] is 20.2%; in the assay filed under Homo sapiens it was 6.71%; in assay [7], 6.35%; in assay [8], 11.5%; in [9] it was -6.29%.
For the compound `NC(=O)N1CCC2(CC1)CN(c1ccsc1)C(=O)CO2`, the Percent Effect in assay [1] is -5.13%; in assay [2], 10.7%; in assay [3], 4.87%; in assay [4], 0.623%; in the assay on Trypanosoma cruzi it was -7.68%; in assay [5] it was -3.96%. Further, the Percent Effect in assay [6] is -2.38%; in the assay filed under Homo sapiens, 11%; in assay [7], -3.19%; in [8], -1.28%; in assay [9], -2.23%.
